Data: PubChem BioAssay (NCATS)
“And” between values parts separate entries of the source, which are not always exact repeats. Equal entries are not always repeated. Inconclusive results are not listed. Where a call stands in place of a potency, no number is given. The source made the active and inactive calls. Unless noted, calls come from the whole dose curve; as a rule, active = well fitted curve in the direction sought with a large enough effect; inconclusive = small, poorly fitted or top-dose-only effect, or another doubt; inactive = no such curve, though single readings can be large; an effect the other way counts as inactive or inconclusive.

Columns and labels:
[1] = AP1 Signaling Pathway (AID 357; active = well fitted curve in either direction with a large enough effect, not every such curve was filed as active;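 note: ME-180 reporter cells stimulated with EGF at its EC50 level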); settings: ME-180 AP-1-bla reporter, EGF-induced, beta-lactamase ratio, 5 h; at 38 µM (top of the series)
Outline: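 Beta-lactamase reporter under AP-1 response element, ME-180 background. Stimulus: EC50 EGF. Compound exposure 5 h, 37 °C. Detection: CCF4, 2.5 h RT, 460/530 nm. Values: AC50 from titration.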

[2] = molecular target: Cytochrome P450 1A2 (Homo sapiens) (UniProt P05177); test: p450-cyp1a2 (AID 410; calls by dose curve; note: potency is the fitted concentration of half-maximal effect)
Sequence of Cytochrome P450 1A2 (Homo sapiens) (P05177 whole entry, looked up): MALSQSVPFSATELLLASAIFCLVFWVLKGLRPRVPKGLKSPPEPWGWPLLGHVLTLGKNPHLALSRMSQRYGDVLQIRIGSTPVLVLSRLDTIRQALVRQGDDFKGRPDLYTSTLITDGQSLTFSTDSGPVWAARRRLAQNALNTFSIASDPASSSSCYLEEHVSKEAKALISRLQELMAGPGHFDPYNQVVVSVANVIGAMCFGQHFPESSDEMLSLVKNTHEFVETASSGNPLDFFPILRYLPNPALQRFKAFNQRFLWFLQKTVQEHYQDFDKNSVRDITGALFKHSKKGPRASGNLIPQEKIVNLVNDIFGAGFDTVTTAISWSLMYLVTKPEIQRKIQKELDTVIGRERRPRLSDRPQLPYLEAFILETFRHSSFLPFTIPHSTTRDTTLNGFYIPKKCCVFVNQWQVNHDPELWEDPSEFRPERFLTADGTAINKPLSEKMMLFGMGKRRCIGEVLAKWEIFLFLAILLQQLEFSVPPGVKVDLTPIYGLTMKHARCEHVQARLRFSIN
Outline: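 O-Demethylation of luciferin 6' methyl ether by human CYP1A2 is monitored as luciferase luminescence. Substrate sits at Km (100uM); enzyme is 20nM. Values are scaled to 57 uM furafylline as maximal inhibition.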

[3] = NFAT Signaling Pathway (AID 444; active = well fitted curve in either direction with a large enough effect, not every such curve was filed as active;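 note: carbachol stimulus at about its EC50 of 1 µM final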); settings: Jurkat NFAT-bla M1, carbachol, beta-lactamase ratio, 5 h; at 38 µM (top of the series)
Outline: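 Read-out: CCF4 FRET ratio (460 nm/530 nm) after 1 h RT dye loading, used for %activity and AC50 from titration series. Cells: Jurkat NFAT-β-lactamase/M1 line, treated with compound plus 1 uM carbachol for 5 h, 37 °C.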

[4] = molecular target: Glucocorticoid receptor (Homo sapiens) (UniProt P04150); test: GR-GFP Redistribution (AID 450;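 active = compounds whose dose series gives a full or clear partial fitted curve of increased nuclear translocation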; note: potency is the fitted concentration of half-maximal effect); settings: U2OS GR-GFP nuclear translocation, laser cytometry, 2 h
Sequence of Glucocorticoid receptor (Homo sapiens) (P04150 whole entry, looked up, the tested form may be a part): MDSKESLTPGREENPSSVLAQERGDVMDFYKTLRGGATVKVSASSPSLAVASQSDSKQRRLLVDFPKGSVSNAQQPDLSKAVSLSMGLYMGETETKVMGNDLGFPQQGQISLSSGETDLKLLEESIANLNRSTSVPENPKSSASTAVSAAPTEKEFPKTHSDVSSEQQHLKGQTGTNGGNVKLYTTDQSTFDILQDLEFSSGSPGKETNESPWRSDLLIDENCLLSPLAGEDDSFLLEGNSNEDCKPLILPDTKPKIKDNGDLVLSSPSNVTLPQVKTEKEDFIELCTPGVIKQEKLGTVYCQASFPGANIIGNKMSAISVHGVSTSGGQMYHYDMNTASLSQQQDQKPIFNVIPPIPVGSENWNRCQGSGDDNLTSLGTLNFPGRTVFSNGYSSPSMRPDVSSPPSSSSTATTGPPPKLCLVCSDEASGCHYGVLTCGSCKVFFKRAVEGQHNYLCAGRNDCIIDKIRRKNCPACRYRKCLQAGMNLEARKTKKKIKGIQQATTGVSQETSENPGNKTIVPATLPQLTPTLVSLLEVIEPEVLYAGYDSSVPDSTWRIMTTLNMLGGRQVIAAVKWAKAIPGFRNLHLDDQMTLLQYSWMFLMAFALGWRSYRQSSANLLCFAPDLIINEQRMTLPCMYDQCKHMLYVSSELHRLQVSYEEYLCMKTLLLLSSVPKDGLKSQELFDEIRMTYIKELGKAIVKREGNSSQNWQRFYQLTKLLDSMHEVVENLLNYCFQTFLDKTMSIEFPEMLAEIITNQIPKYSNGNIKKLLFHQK

[5] = molecular target: Glucocorticoid receptor (Homo sapiens) (UniProt P04150); test: GR-EFC Redistribution (AID 451; calls by dose curve; note: potency is the fitted concentration of half-maximal effect); settings: CHO-K1 GR-EFC translocation, beta-gal luminescence, 2 h
Outline: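 Translocation of GR-ED fusion to nuclear EA restores b-gal, read by luminescence after 1 h room-temperature detection. Engineered CHO-K1 biosensor cells, 1,000/well, exposed 2 h at 37 C to titrations up to 46 uM final.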

[6] = molecular target: Mitogen-activated protein kinase 10 (Mus musculus) (UniProt Q61831); test: JNK3 AlphaScreen Assay (AID 530; active = well fitted curve in either direction with a large enough effect, not every such curve was filed as active;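 note: kinase came from lysate of stimulated human HepG2 cells; signal reports phosphorylation of biotinylated GST-cJun 1-79 at Ser73 with 10 µM ATP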)
Outline: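 qHTS titrations with 15 min compound pre-incubation before adding ATP (10 uM final). Read-out: AlphaScreen of Ser73-phosphorylated biotin-GST-cJun using HepG2 lysate JNK3 activated by IL-1β and TNFα.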

[7] = molecular target: 3',5'-cyclic-AMP phosphodiesterase 4B (Homo sapiens) (UniProt Q07343); test: qHTS Assay for Inhibitors of PDE-IV (AID 607; active = well fitted activation curve with a large enough effect in the main read-out, with a control signal flat, not every such curve was filed as active)
Outline: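 The readout is membrane depolarisation from a cAMP-sensing CNG channel, detected with a potential dye at ex 535/em 590. Cells were HEK293-derived (endogenous PDE-IV) at 1000 cells/well, titrated up to 22.9 uM final.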

[8] = molecular target: Guanine nucleotide-binding protein G(i) subunit alpha-1 (Homo sapiens) (UniProt P63096); test: qHTS Assay for Inhibitors of RGS12 GoLoco Motif Activity (Green Fluorophore) (AID 879);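 note: negative values mean loss of peptide binding seen as reduced polarization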
Sequence of Guanine nucleotide-binding protein G(i) subunit alpha-1 (Homo sapiens) (P63096 whole entry, looked up): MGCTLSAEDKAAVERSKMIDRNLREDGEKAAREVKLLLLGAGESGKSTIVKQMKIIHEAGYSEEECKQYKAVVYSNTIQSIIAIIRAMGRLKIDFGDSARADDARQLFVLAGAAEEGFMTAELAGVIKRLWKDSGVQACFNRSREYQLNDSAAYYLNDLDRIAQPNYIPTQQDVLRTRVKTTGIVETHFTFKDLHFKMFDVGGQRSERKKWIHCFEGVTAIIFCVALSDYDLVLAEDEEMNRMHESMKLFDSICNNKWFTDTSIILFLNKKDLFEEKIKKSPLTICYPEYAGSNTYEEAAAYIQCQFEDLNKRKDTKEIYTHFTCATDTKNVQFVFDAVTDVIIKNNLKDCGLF
Outline: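 A drop in FITC polarization marked displacement of the FITC-tagged RGS12 GoLoco peptide (10 nM) from Gαi1 (50 nM). Compounds were incubated 10 min at room temperature in Tris pH 7.5 buffer containing 150 mM NaCl, 0.1 mM GDP and 0.05% NP40; unlabeled peptide titration served as control.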

[9] = molecular target: Cytochrome P450 2C9 (Homo sapiens) (UniProt P11712); test: qHTS Assay for Inhibitors and Substrates of Cytochrome P450 2C9 (AID 883); note: potency is the fitted concentration of half-maximal effect; nearly all actives have a fitted effect of over 60% in size
Outline: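 Turnover of Luciferin-H (100uM, KM) by 10nM human CYP2C9 was measured over 60 min at 37C with NADPH regeneration; inhibitors and some substrates reduce luminescence. Data normalized to sulphaphenazole 57uM.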

[10] = molecular target: Cytochrome P450 3A4 (Homo sapiens) (UniProt P08684); test: qHTS Assay for Inhibitors and Substrates of Cytochrome P450 3A4 (AID 884); note: potency is the fitted concentration of half-maximal effect; nearly all actives have a fitted effect of over 50% in size
Sequence of Cytochrome P450 3A4 (Homo sapiens) (P08684 whole entry, looked up): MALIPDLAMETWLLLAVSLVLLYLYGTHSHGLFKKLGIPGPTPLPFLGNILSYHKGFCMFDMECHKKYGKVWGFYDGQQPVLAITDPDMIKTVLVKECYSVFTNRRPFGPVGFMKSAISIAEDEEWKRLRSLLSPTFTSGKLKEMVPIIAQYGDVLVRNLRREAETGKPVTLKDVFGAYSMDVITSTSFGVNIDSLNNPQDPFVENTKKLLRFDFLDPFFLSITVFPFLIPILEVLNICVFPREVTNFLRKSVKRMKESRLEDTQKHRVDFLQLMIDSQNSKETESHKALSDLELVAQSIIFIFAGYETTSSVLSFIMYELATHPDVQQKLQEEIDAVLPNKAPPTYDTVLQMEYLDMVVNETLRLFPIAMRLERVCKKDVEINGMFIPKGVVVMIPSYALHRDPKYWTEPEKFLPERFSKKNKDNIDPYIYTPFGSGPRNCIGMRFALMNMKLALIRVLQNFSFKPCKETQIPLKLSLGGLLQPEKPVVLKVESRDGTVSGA
Outline: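 Luminescent readout of luciferin produced by CYP3A4 (20 nM) dealkylation of Luciferin-PPXE, 25 uM (its KM). NADPH-driven reaction ran 60 min at RT after 10 min compound preincubation; data scaled to 57 uM ketoconazole as 100% inhibition.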

[11] = molecular target: Cytochrome P450 3A4 (Homo sapiens) (UniProt P08684); test: qHTS Assay for Activators of Cytochrome P450 3A4 (AID 885); note: nearly all actives have a fitted effect of over 65% in size
Outline: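 Activators are scored by enhanced luminescence from CYP3A4 conversion of luciferin-PPXE (25uM, equal to KM) to luciferin, after 60 min at RT with an NADPH-regenerating system.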

[12] = molecular target: Cytochrome P450 2C19 (Homo sapiens) (UniProt P33261); test: qHTS Assay for Inhibitors and Substrates of Cytochrome P450 2C19 (AID 899); note: potency is the fitted concentration of half-maximal effect; nearly all actives have a fitted effect of over 60% in size
Sequence of Cytochrome P450 2C19 (Homo sapiens) (P33261 whole entry, looked up): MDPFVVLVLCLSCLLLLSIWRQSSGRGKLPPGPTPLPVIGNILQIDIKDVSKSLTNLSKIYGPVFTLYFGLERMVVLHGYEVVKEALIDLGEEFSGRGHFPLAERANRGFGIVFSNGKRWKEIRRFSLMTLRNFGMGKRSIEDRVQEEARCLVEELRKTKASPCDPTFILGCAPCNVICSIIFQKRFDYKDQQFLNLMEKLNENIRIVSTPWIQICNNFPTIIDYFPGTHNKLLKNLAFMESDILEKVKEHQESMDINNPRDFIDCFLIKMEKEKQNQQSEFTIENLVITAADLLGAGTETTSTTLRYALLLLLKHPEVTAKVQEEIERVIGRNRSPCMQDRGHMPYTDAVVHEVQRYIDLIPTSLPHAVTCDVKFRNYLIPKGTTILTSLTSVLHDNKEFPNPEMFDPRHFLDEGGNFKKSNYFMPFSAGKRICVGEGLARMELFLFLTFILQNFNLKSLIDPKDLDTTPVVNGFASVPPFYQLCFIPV
Outline: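 Reactions contain 5nM enzyme, 10uM Luciferin-H EGE (KM) and 50mM KPO4; compound preincubates 10 min at 37C, NADPH regeneration starts turnover for 60 min. Luminescence after detection reagent gives activity.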

[13] = Confirmation and Secondary Assay for Modulators of Hemoglobin Beta Chain Splicing at IVS2 654 locus (AID 910);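 note: HeLa cells stably carrying EGFP split by mutant beta-globin IVS2-654 intron; per-well total GFP intensity by laser scanning cytometry after 2-day treatment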
Outline: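 Readout: per-well total peak green fluorescence (488 nm ex, 500–520 nm em) from objects 5–250 µm, reflecting correct splicing of an EGFP-654 reporter. Compounds were applied for 2 days at 37 °C to overnight-plated HeLa EGFP-654 cells; controls were DMSO and 500 nM IVS2-654 PNA.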

[14] = qHTS Assay for Identification of Small Molecule Agonists for Hypoxia Response Element Signaling Pathway (AID 914; active = well fitted activation curve with a large enough effect in the signal ratio, with a control signal flat, not every such curve was filed as active; the % refers to the signal ratio); settings: ME-180 (cervical carcinoma) HRE-bla reporter, beta-lactamase ratio, CoCl2, 17 h; stronger effect = higher value
Outline: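 Positive modulation of EC50 CoCl2-induced hypoxia response element signaling is measured in ME-180 cells with a beta-lactamase reporter. Compounds are titrated, incubation runs 17 hours, and %Activity derives from the blue/green ratio.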

[15] = Confirmation and Secondary Assay for Modulators of Hemoglobin Beta Chain Splicing at IVS2 705 locus (AID 930);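 note: HeLa cells stably expressing the EGFP-705 splicing reporter; GFP fluorescence per well restored by corrected splicing of the IVS2-705 intron in EGFP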
Outline: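 First, HeLa EGFP-705 cells are seeded at 500/well in Optimem with 2% FCS and left overnight. Next, compound or DMSO is added for 2 days. Finally wells are laser-scanned and total peak GFP intensity scored.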

[16] = molecular target: Pyruvate kinase (Leishmania mexicana) (UniProt Q27686); test: qHTS Validation Assay for Inhibitors of Leishmania Mexicana Pyruvate Kinase (AID 945)
Sequence of Pyruvate kinase (Leishmania mexicana) (Q27686 2-499 E452W): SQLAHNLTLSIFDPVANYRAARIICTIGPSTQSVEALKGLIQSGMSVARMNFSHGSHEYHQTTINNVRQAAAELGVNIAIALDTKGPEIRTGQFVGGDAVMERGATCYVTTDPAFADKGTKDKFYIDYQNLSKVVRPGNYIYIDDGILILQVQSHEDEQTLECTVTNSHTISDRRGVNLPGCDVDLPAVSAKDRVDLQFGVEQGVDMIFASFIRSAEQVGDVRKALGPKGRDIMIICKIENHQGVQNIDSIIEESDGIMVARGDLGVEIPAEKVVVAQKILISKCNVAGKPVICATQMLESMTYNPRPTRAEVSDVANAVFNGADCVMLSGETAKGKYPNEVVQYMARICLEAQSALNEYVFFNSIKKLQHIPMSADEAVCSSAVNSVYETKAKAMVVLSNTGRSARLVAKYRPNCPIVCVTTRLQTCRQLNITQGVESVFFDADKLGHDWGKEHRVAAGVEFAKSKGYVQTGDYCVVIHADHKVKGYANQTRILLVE
Outline: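 qHTS eight-point titrations against 0.2 nM LmPYK (E451W) in imidazole buffer pH 7.2 with 0.5 mM PEP, 0.1 mM ADP; 1 h, room temperature. Readout: PKLight luminescence, normalized to neutral DMSO wells.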

[17] = molecular target: Pyruvate kinase PKM (Homo sapiens) (UniProt P14618); test: qHTS Assay for Activators of Human Muscle Pyruvate Kinase (AID 954; active = well fitted curve in the direction sought with a large enough effect, not every such curve was filed as active)
Outline: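 PKM2, human, >95% pure, 0.1 nM; PEP 0.5 mM (Km), ADP 0.1 mM; 50 mM imidazole pH 7.2, 50 mM KCl, 0.01% Tween 20, 0.05% BSA; 1 h RT; luciferase luminescence readout.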

[18] = molecular target: Alpha-galactosidase A (Homo sapiens) (UniProt P06280); test: Counterscreen for Glucocerebrosidase Inhibitors: qHTS Assay for Human alpha-Galactosidase at pH 4.5 (AID 992)
Sequence of Alpha-galactosidase A (Homo sapiens) (P06280 whole entry, looked up): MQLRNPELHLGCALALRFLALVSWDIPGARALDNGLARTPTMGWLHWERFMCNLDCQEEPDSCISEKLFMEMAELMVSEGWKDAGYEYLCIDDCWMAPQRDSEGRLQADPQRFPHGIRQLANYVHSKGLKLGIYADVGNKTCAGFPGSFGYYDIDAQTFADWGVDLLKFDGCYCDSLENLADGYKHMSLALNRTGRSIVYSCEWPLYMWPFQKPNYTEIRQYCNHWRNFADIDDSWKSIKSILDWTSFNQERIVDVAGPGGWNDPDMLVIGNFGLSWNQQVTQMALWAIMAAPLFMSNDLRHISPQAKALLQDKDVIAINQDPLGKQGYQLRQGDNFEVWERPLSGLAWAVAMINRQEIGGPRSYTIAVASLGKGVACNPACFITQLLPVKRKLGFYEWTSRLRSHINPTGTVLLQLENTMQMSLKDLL
Outline: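 Fluorogenic 4-MU alpha-D-galactoside (80 uM) hydrolysis, 2 nM enzyme, pH 4.5 citrate buffer + 0.005% Tween-20; 20 min RT; NaOH/glycine pH 10 stop; Ex365/Em440. Compounds titrated 0.7 nM–77 uM; Hill-equation AC50.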

[19] = molecular target: alpha-glucosidase (Oryza sativa, rice) (UniProt Q653V4); test: Counterscreen for Glucocerebrosidase Inhibitors: qHTS Assay for Rice alpha-Glucosidase at pH 5.0 (AID 997)
Outline: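 Endpoint fluorogenic assay at pH 5.0: compounds (0.7 nM to 77 uM) titrated against 4 nM rice enzyme and 400 uM 4-MU-alpha-glucoside for 20 min at room temperature; NaOH/glycine stop, read ex 365/em 440 nm, Hill-fitted AC50.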

[20] = Validation of Assay for Modulators of Lamin A Splicing (AID 1459; active = well fitted curve in the direction sought with a large enough effect in the signal ratio; the % refers to the signal ratio;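 note: cells exposed to compound for two days before reading; ratio rise marks activators and ratio drop marks inhibitors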)
Outline: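 HeLa S3 lamin A-EGFP/DsRed2 stable clone, 600 cells/well, Opti-MEM 2% FBS; compounds by pin tool; 48 hrs, 37 °C/5% CO2; Acumen 488 nm scan, objects 10-100 um; GFP/RFP intensity ratio.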

[21] = qHTS Assay for Lipid Storage Modulators (AID 1519; calls by dose curve); settings: Drosophila S3 cells, BODIPY lipid droplet/cell ratio, laser cytometry, cells loaded with oleic acid
Outline: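 Cells seeded at 5,000 per well were treated with compounds over a concentration series and loaded with oleic acid (400 uM, as added). Lipid droplet fluorescence (488 nm excitation, 500-530 nm channel) was read by laser-scanning cytometry and normalized to 20 uM Triacsin C.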

[22] = molecular target: DNA repair nuclease/redox regulator APEX1 (Homo sapiens) (UniProt P27695); test: qHTS Validation Assay for Inhibitors of the Human Apurinic/apyrimidinic Endonuclease 1 (APE1) (AID 1705;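 note: TAMRA fluorescence gain over two minutes as APE1 cuts a quenched THF abasic duplex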)
Outline: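 qHTS, 1536-well. APE1 + cpd 15 min RT → 50 nM TAMRA/BHQ-2 THF-abasic dsDNA substrate → kinetic fluorescence, 3 reads/60 s; delta(read3−read1) = reaction progress. No-enzyme buffer = negative control.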

[23] = Counterscreen for APE1 Inhibitors: Fluorescent Dye Displacement Validation Assay (AID 1707)
Outline: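 Endpoint fluorescence read at 480 nm excitation / 540 nm emission; DNA-binding compounds lower signal by displacing 250 nM Thiazole Orange from 50 nM dsDNA containing a tetrahydrofuran abasic site, Tris-HCl pH7.5 buffer with NaCl and MgCl2.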

[24] = qHTS for differential inhibitors of proliferation of Plasmodium falciparum line 7G8 (AID 1815);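 note: potency is the fitted concentration of half-maximal effect; parasite growth measured after three days of incubation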
[25] = qHTS for differential inhibitors of proliferation of Plasmodium falciparum line Dd2 (AID 1882); settings: Potency: Plasmodium falciparum Dd2 proliferation inhibition; note: nearly all actives have a fitted effect of over 65% in size
Outline: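 SYBR Green DNA fluorescence (ex 485, em 535 nm) after overnight lysis quantifies parasite growth; compound exposure lasted 72 h at 37 C on infected red cells at 2.5% hematocrit, 0.3% parasitemia (final). Artemisinin 0.29 uM and vehicle wells define normalization.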

[26] = qHTS for differential inhibitors of proliferation of Plasmodium falciparum line W2 (AID 1883); settings: Potency: Plasmodium falciparum W2 proliferation inhibition;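 note: potency is the fitted concentration of half-maximal effect; parasites grown with compound for 72 h before lysis and staining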
[27] = molecular target: ATP-dependent DNA helicase Q1 (Homo sapiens) (UniProt P46063); test: qHTS Validation Assay for Inhibitors of RecQ-Like Dna Helicase 1 (RECQ1) (AID 2353)
Outline: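 RECQ1T1 50 nM; forked duplex (20 bp + 30-nt ss tails) 200 nM, ATP 2 mM final; pH 8.0, 2 mM MgCl2, 2.5 ug/ml poly(dI-dC); 15 min compound preincubation; discontinuous kinetic read over 2 h at RT.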

[28] = molecular target: RecQ-like DNA helicase BLM (Homo sapiens) (UniProt P54132); test: qHTS Validation Assay for Inhibitors of Bloom's syndrome helicase (BLM) (AID 2364)
Sequence of RecQ-like DNA helicase BLM (Homo sapiens) (P54132 whole entry, looked up): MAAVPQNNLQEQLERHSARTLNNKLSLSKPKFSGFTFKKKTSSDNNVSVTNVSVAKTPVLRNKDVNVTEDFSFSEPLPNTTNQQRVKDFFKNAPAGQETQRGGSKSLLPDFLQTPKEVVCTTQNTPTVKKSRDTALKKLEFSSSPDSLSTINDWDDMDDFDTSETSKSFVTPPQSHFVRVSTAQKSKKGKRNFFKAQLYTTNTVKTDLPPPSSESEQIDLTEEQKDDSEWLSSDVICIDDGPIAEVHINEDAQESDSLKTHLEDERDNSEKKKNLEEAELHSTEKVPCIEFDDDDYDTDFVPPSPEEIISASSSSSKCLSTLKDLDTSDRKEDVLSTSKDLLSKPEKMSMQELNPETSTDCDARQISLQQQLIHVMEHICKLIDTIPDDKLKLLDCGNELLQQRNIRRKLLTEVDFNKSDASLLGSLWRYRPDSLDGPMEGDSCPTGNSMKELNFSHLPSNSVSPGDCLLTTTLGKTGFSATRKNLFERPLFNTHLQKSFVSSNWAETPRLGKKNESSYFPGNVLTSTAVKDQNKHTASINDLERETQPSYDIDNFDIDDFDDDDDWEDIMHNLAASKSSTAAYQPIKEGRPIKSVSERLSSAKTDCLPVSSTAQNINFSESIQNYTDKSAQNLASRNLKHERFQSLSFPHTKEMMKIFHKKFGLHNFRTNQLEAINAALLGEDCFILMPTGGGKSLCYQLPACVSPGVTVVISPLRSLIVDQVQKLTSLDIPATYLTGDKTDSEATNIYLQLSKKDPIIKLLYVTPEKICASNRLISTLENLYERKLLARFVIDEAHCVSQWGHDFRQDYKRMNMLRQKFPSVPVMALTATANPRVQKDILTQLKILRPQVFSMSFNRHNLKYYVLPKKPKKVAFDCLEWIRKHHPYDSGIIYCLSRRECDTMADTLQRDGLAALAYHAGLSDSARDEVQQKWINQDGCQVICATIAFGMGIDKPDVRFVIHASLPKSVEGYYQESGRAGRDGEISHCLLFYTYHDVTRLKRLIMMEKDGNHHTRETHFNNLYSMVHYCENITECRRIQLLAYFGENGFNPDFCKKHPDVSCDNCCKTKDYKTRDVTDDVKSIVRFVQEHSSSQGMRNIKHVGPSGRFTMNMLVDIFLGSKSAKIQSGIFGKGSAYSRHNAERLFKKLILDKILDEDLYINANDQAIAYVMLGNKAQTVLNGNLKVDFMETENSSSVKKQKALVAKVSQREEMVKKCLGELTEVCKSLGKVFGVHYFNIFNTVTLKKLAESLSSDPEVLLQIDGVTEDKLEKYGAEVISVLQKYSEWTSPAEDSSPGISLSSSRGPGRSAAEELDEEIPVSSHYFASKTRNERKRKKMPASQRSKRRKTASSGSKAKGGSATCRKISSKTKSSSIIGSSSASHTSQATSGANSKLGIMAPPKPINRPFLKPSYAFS
Outline: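 Forked 20-bp duplex substrate (200 nM, TAMRA/BHQ-2) plus 2 mM ATP added after 15 min compound preincubation with 50 nM enzyme, pH 8.0, poly(dI-dC) 2.5 ug/ml. Strand separation followed by fluorescence (525/598 nm) over 2 h, normalized to enzyme-free and DMSO controls.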

For `NCCCCCCNS(=O)(=O)c1cccc2c(Cl)cccc12`, the activity change, negative = inhibition [1] was 7.92% (inactive), the Potency [2] was 7.94 µM (active) and 1.26 µM (active) and the activity change, negative = inhibition [3] was -4.09% (inactive). For the same compound, the Potency [4] was > 46 µM (inactive), the Potency [5] was > 46 µM (inactive) and the Potency [6] was “inactive”. For the same compound, the Potency [7] was “inactive”, the outcome [8] was “inactive” and the Potency [9] was 3.16 µM (active). The Potency [10] was 3.98 µM (active) and 2.51 µM (active), the Potency [11] was “inactive” and the Potency [12] was 0.199 µM (active). For the same compound, the outcome [13] was “inactive”, the activation [14] was -27.9% (inactive) and the outcome [15] was “inactive”. For the same compound, the Potency [16] was “inactive”, the outcome [17] was “inactive” and the outcome [18] was “inactive”. The outcome [19] was “inactive”, the outcome [20] was “inactive” and the activity change, negative = inhibition ([21]; at 57.5 µM (top of the series)) was 3.12% (inactive). For the same compound, the max response ([21]; measured here: cell count channel max response) was 13.8%, the max response ([21]; measured here: lipid channel max response) was 16.8% and the Potency [22] was “inactive”. For the same compound, the Potency [23] was “inactive”, the Potency [24] was 11.2 µM (active) and the Potency [25] was “inactive”. For the same compound, the Potency [26] was 12.6 µM (active), the Potency [27] was “inactive” and the Potency [28] was “inactive”.
